Assay results taken from PubChem BioAssay.
Unmarked numbers belong to inactive results. For some assays here: Entries with a potency or affinity are not part of this list. Activity calls are given as the source filed them. Unless noted, no rule for the calls is given here.

Experiments:
[1] = antimalarial activity against Dd2 strain (AID 2302;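 active = growth inhibition above 50% at the single 2 µM test dose, taken to imply half-maximal potency below 2 µM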;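 also: 0% = DMSO untreated growth and 100% = chloroquine plus artemisinin killed control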); conditions: P. falciparum Dd2 in RBCs, LDH growth readout, 72 h; at 2 µM; active compounds read high
[2] = human hepatoma cell viability loss – ATP luminescence, cytotoxicity control for P. falciparum antimalarial project, primary screen (AID 2303;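 active = inhibition above 50%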;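 also: 0% = DMSO wells and 100% = digitonin-killed cells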); conditions: HepG2 viability, 24-48 h, at 10 µM, active compounds read high
[3] = biological target: L-lactate dehydrogenase (Plasmodium falciparum (isolate CDC / Honduras)) (UniProt Q27743); assay: PfLDH activity inhibition – cell lysate, 3D7 strain, counter-screen for P. falciparum growth inhibition project (AID 2304);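 also: 0% = vehicle and 100% = reference inhibitor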; conditions: P. falciparum 3D7 crude extract, LDH APAD/NBT absorbance; at 2 µM; active compounds read high
[4] = inhibition of 3D7 malaria parasite growth – strain 3D7 (AID 2306);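 also: 0% = DMSO wells and 100% = chloroquine plus artemisinin control wells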; conditions: P. falciparum 3D7 erythrocytic growth, LDH absorbance, 72 h; at 2 µM; active compounds read high
[5] = biological target: Calcium-dependent protein kinase 1 (Plasmodium falciparum (isolate 3D7)) (UniProt P62344); assay: PfCDPK1 kinase inhibitors, biochemical, TCAMS library (AID 1159585; cut-off not given, nearly all actives have IC50 up to about 0.98 µM;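 also: inhibitors leave more ATP so luminescence rises with inhibition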); conditions: recombinant PfCDPK1, Kinase-Glo ATP depletion luminescence
[6] = biological target: Plasmodium falciparum protein kinase 6 (PK6, PF3D7_1337100) (UniProt Q8IDW1); assay: PfPK6 kinase inhibitors, biochemical, TCAMS library (AID 1159586); conditions: recombinant PfPK6, Kinase-Glo ATP depletion luminescence
[7] = biological target: Protein kinase 7 (PK7), Plasmodium falciparum 3D7 (PF3D7_0213400) (UniProt Q7YTF7); assay: inhibition of Plasmodium PK7 catalytic activity – biochemical, TCAMS antimalarial set, Kinase-Glo luminescence (AID 1159587); conditions: recombinant PfPK7, Kinase-Glo ATP depletion luminescence
[8] = biological target: Calcium-dependent protein kinase 4 (Plasmodium falciparum (isolate 3D7)) (UniProt Q8IBS5); assay: PfCDPK4 kinase inhibitors, biochemical, TCAMS library (AID 1159588; cut-off not given, nearly all actives have IC50 up to about 0.91 µM); conditions: recombinant PfCDPK4, Kinase-Glo ATP depletion luminescence
Calcium-dependent protein kinase 4 (Plasmodium falciparum (isolate 3D7)), sequence (Q8IBS5 whole entry, looked up): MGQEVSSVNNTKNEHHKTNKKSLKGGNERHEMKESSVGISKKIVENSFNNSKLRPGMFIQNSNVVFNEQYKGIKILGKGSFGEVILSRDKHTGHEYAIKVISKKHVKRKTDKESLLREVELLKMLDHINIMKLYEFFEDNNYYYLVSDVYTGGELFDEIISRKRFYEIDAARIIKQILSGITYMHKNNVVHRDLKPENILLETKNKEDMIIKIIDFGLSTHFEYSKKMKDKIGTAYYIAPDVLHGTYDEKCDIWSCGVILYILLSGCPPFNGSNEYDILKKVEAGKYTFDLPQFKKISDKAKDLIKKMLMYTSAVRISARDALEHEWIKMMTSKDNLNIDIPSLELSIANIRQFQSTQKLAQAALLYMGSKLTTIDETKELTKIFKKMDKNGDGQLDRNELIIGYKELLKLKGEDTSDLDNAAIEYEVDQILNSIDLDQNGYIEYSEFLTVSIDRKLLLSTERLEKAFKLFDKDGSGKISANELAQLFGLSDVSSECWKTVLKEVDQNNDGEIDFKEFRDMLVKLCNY

Plasmodium falciparum protein kinase 6 (PK6, PF3D7_1337100), sequence (Q8IDW1 1-305): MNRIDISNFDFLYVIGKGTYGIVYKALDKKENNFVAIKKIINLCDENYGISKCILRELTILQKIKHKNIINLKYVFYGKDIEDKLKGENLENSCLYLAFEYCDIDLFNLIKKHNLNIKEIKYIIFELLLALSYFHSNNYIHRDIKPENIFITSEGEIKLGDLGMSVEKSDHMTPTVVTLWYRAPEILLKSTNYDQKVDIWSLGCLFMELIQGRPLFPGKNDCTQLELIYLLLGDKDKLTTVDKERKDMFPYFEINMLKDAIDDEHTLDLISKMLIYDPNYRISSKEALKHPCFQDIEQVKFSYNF
Protein kinase 7 (PK7), Plasmodium falciparum 3D7 (PF3D7_0213400), sequence (Q7YTF7 1-343): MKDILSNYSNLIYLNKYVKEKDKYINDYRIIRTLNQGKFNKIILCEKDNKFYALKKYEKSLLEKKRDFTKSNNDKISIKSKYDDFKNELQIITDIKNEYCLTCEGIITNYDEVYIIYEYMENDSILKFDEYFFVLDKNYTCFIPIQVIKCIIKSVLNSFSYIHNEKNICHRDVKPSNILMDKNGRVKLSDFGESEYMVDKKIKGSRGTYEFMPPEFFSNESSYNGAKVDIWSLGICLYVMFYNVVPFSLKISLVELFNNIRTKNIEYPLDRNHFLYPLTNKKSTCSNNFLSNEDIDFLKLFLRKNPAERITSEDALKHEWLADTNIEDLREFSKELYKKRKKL
Calcium-dependent protein kinase 1 (Plasmodium falciparum (isolate 3D7)), sequence (P62344 whole entry, looked up): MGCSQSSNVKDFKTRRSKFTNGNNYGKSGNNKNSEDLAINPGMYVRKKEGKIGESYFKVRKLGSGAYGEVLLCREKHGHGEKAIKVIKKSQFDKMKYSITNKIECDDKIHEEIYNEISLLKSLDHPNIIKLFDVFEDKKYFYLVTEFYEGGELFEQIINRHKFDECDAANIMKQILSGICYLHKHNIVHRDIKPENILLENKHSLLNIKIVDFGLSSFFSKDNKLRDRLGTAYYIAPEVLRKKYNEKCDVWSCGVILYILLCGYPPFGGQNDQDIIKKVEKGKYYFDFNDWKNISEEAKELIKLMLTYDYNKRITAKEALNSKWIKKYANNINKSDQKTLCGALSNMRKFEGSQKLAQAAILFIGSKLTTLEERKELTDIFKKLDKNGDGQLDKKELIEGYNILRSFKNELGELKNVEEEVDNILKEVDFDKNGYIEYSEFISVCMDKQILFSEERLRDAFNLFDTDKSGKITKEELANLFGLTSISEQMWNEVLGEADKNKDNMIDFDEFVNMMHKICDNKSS
L-lactate dehydrogenase (Plasmodium falciparum (isolate CDC / Honduras)), sequence (Q27743 whole entry, looked up): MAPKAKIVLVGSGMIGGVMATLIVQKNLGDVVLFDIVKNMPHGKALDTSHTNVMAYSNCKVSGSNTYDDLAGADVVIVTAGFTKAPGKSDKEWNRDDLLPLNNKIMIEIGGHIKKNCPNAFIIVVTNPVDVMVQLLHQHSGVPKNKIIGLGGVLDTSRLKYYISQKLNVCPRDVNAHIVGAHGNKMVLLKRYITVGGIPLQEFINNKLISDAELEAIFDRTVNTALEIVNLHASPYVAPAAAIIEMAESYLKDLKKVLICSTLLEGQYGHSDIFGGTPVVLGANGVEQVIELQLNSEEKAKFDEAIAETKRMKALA

SMILES	growth inhibition [1]	inhibition [2]	inhibition [3] [%]	growth inhibition [4]	outcome [5]	outcome [6]	outcome [7]	outcome [8]
COc1cc2c(cc1OCCN1CCC(N3CCCCC3)CC1)N(C(=O)/C=C/c1ccccc1OC(F)(F)F)CC2	93% (active)	64% (active)	-7	101% (active)	inactive	inactive	inactive	inactive
O=C(N[C@@H](Cc1ccccc1)C(=O)NCCN1CCCCC1)c1ccc(O)c(-c2cccc(C(F)(F)F)c2)c1	3%	0%	7	92% (active)	inactive	inactive	inactive	inactive
O=S(=O)(NCCN1CCCC1)c1ccc(-c2cccc(CNC3Cc4ccccc4C3)c2)s1	69% (active)	57% (active)	2	98% (active)	inactive	inactive	inactive	inactive
c1ccc(CNCc2cccc(-c3csc(-c4nc5ccccc5[nH]4)c3)c2)cc1	54% (active)	24%	-3	102% (active)	inactive	inactive	inactive	inactive
CC1CCN(CCNC(=O)c2ccc3c(=O)n(Cc4ccc(Cl)cc4)c(=S)[nH]c3c2)CC1	75% (active)	6%	4	101% (active)	inactive	inactive	inactive	inactive
O=C(Nc1ccc(OC2CCN(Cc3ccsc3)C2)c(Cl)c1)c1ccco1 (stereo not given)	96% (active)	-6%	-5	93% (active)	inactive	inactive	inactive	inactive
Oc1ccc(CCCNc2nc(NCc3ccccc3-c3ccccc3)nc(N3CCNCC3)n2)cc1	48%	39%	5	94% (active)	inactive	inactive	inactive	inactive
NC1=NC(c2ccccc2)(c2ccccc2)C(=O)N1CCOc1ccccc1	57% (active)	42%	0	90% (active)	inactive	inactive	inactive	inactive
O=C(NCCCCCN1CCC(c2c[nH]c3ccccc23)CC1)Nc1cccc(Cl)c1	0%	36%	-1	86% (active)	inactive	inactive	inactive	inactive
CN1CCN(CCCN(Cc2cccc(-c3cccc(CNC4CCCC4)c3)c2)C(=O)CCC2CCCC2)CC1	96% (active)	35%	-3	100% (active)	inactive	inactive	inactive	inactive
COc1ccccc1C(C)NCC(=O)Nc1cccc(C(=O)Nc2cccc(C(F)(F)F)c2)c1 (stereo not given)	39%	34%	5	91% (active)	inactive	inactive	inactive	inactive
Cc1ccccc1NC(=S)NC1CCN(CCCCCNC(=O)/C=C/c2ccc(Cl)c(Cl)c2)CC1	7%	14%	2	99% (active)	inactive	inactive	inactive	inactive
O=C(Nc1cc(C(F)(F)F)cc(C(F)(F)F)c1)N1CCC(CCN2CCC(c3c[nH]c4ccccc34)CC2)CC1	16%	17%	6	91% (active)	inactive	inactive	inactive	inactive
COc1cccc(C2CCN(CCN3CCC(NC(=O)c4ccc(-c5ccc(Cl)cc5)cc4)CC3)CC2)c1	42%	31%	-12	93% (active)	inactive	inactive	inactive	inactive
COc1cc(C(=O)NCCCN2CCN(c3cccc(Cl)c3)CC2)ccc1-c1nc2cc(Cl)c(F)cc2[nH]1	81% (active)	15%	0	100% (active)	inactive	inactive	inactive	inactive
Cc1cccc2[nH]c(-c3cccc(-c4cccc(NC(=O)c5cn(C)c(=O)n5C)c4)c3)nc12	80% (active)	5%	-5	99% (active)	inactive	inactive	inactive	inactive
COC(=O)c1ccc2nc(-c3cc(-c4cccc(-c5ccccc5)c4)cnc3N)[nH]c2c1	61% (active)	25%	5	101% (active)	inactive	inactive	inactive	inactive
CC(C)CNC(=O)c1ccnc(-c2ccc(CNC3Cc4ccccc4C3)cc2)c1	29%	25%	-5	99% (active)	inactive	inactive	inactive	inactive
O=C(/C=C/c1c(Cl)cccc1Cl)NC1CCC(CN2CCC(c3c[nH]c4ccncc34)CC2)CC1 (stereo not given)	100% (active)	78% (active)	2	99% (active)	inactive	inactive	inactive	inactive
Cc1ccc(CNC(=O)[C@H](CC(C)C)Nc2cc(C)nc(NCC3CCCCC3)n2)cc1	44%	6%	-2	96% (active)	inactive	inactive	inactive	inactive

SMILES	growth inhibition [1]	inhibition [2]	inhibition [3] [%]	growth inhibition [4]	outcome [5]	outcome [6]	outcome [7]	outcome [8]
NC1CCN(Cc2ccc(-c3ccc(-c4nc5ccc(F)cc5[nH]4)s3)cc2)C1 (stereo not given)	98% (active)	32%	3	100% (active)	inactive	inactive	inactive	inactive
S=C(NN=Cc1ccccn1)Nc1ccc(Cl)c(Cl)c1	85% (active)	40%	5	98% (active)	inactive	inactive	inactive	inactive
CCOc1ccc(NC(=O)c2ccc(CN3CCCN(Cc4cccc(O)c4)CC3)cc2)cc1	9%	44%	0	85% (active)	inactive	inactive	inactive	inactive
O=C1CSc2ccc(CNC3CCN(CCc4c(Cl)cnc5ccc(F)cc45)CC3)nc2N1	52% (active)	21%	-2	98% (active)	inactive	inactive	inactive	inactive
CNc1c2c(nc3ccc(NC(=O)CCCCCCc4ccccc4)cc13)CCCC2	82% (active)	0%	0	100% (active)	inactive	inactive	inactive	inactive
O=C(/C=C/c1ccc(Cl)c(Cl)c1)NCCCCCN1CCCN(C(=O)Nc2cccc(Cl)c2)CC1	2%	11%	0	102% (active)	inactive	inactive	inactive	inactive
CN(Cc1cc(C(F)(F)F)cc(C(F)(F)F)c1)C(=O)C(Cc1ccc(F)cc1)C1CCCNC1 (stereo not given)	89% (active)	10%	4	96% (active)	inactive	inactive	inactive	inactive
O=C(Nc1ccc(OC2CCN(Cc3ccc(F)cc3)C2)c(Cl)c1)c1ccco1 (stereo not given)	97% (active)	9%	-2	96% (active)	inactive	inactive	inactive	inactive
Cc1c(C(=O)NCc2ccncc2)sc2nc(-c3cccc([N+](=O)[O-])c3)cn12	29%	18%	-2	97% (active)	inactive	inactive	inactive	inactive
Cc1nc(NC2=NCN(CCCN3CCOCC3)CN2)nc2c(C)cccc12	62% (active)	17%	4	89% (active)	inactive	inactive	inactive	inactive
Cc1ccc(-n2nc(-c3ccccc3)c3cc(C(=O)NCCN)sc32)cc1	43%	28%	2	92% (active)	inactive	inactive	inactive	inactive
O=C(N[C@H]1CCN(Cc2ccc(OCCN3CCNCC3)c3ccccc23)C1)c1ccc(Cl)c(Cl)c1	99% (active)	53% (active)	-2	100% (active)	inactive	inactive	inactive	inactive
CC[C@H](C)CNC(=O)c1cncc(-c2cccc(CN3CCC(N4CCCC4)CC3)c2)c1	5%	-1%	6	97% (active)	inactive	inactive	inactive	inactive
COC(=O)c1sc(-c2ccc(Cl)cc2)cc1N(CCCN1CCC(N2CCCCC2)CC1)S(=O)(=O)c1ccc(C)cc1	86% (active)	25%	-2	103% (active)	inactive	inactive	inactive	inactive
COc1ccc2nc(-c3ccccc3)cc(NCCCNc3cc(-c4ccccc4)nc4ccc(OC)cc34)c2c1	99% (active)	100% (active)	9	99% (active)	inactive	inactive	inactive	inactive
CC(C)(C)c1nn(-c2ccc(Cl)cc2)c2[nH]c(=O)c(CNCc3ccc4c(c3)OCO4)cc12	98% (active)	15%	7	100% (active)	inactive	inactive	inactive	inactive
Cc1noc(C)c1-c1cccc(CNCc2ccc(-c3ccc(-c4nc5ccc(C(F)(F)F)cc5[nH]4)cc3)cc2)c1	97% (active)	35%	2	102% (active)	inactive	inactive	inactive	inactive
COc1ccc2c(NN=Cc3ccccc3)cc(C)nc2c1	49%	-2%	-2	100% (active)	inactive	inactive	inactive	inactive
CCc1ccc(CN(CCCOc2cccc(CC(=O)NCc3cnc[nH]3)c2)Cc2ccc(-n3ccnc3)cc2)cc1	28%	1%	-2	99% (active)	inactive	inactive	inactive	inactive
CCCCN(CCCC)CCCN(CCCN(CCCC)CCCC)c1cc(C)nc(Nc2ccc3cc(Br)ccc3c2)n1	99% (active)	52% (active)	5	101% (active)	inactive	inactive	inactive	inactive
